# In PubChem BioAssay:
# Calls of active or inactive are those of the source. The rule behind the calls is not given here.
# System: Aerobactin synthetase IucA (Klebsiella pneumoniae hvKP1)
# Experiment: IucA enzyme inhibition, primary screen, biochemical, Spectrum library (AID 1346200);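 note: 100% = wells without compound and 0% = wells lacking enzyme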
# Details: malachite green pyrophosphate, A620, at 8 µM, hits give low values
row,SMILES,activity remaining
1,O=C(O[C@@H]1Cc2c(O)cc(O)cc2O[C@@H]1c1cc(O)c(O)c(O)c1)c1cc(O)c(O)c(O)c1,113% (inactive)
2,Oc1c(I)cc(Cl)c2cccnc12,126% (inactive)
3,CCCCC(=O)O[C@]1(C(=O)CO)[C@@H](C)CC2C3CCC4=CC(=O)C=C[C@]4(C)[C@@]3(F)C(O)C[C@@]21C (some centres undefined),121% (inactive)
4,CCCCN(CCCC)CCCOC(=O)c1ccc(N)cc1,90% (inactive)
5,COc1cc(C)c(C(=O)Oc2cc(C)c(C(=O)O)c(O)c2C)c(OC)c1C,91.1% (inactive)
6,CC(=O)OCC(=O)[C@@]1(O)CCC2C3CCC4=CC(=O)CC[C@]4(C)C3[C@@H](O)C[C@@]21C (some centres undefined),85.9% (inactive)
7,CC(=O)OCC(=O)[C@H]1CCC2C3CC=C4C[C@@H](O)CC[C@]4(C)C3CC[C@@]21C (some centres undefined),92.3% (inactive)
8,CC12OC(=O)CC3C(C)(C)[C@H](O)C=C[C@]3(C)C1CC[C@]1(C)C2=CC(=O)O[C@H]1c1ccoc1 (some centres undefined),118% (inactive)
9,Oc1cc2c(cc1O)C(c1ccccc1)CNCC2 (centres undefined),88.1% (inactive)
10,C=C1CCC(OC(C)=O)/C(C)=C/C[C@@H]2[C@@H]1CC2(C)C (some centres undefined),103% (inactive)
11,NCC1CCC(C(=O)O)CC1 (centres undefined),102% (inactive)
12,CCOC(=O)[C@H](CCc1ccccc1)N[C@H]1CCc2ccccc2N(CC(=O)O)C1=O,123% (inactive)
13,COc1cc(C(=O)NCCCCCC(=O)O)cc(OC)c1OC,120% (inactive)
14,CC(=O)Nc1ccc(S(=O)(=O)Nc2ccc([N+](=O)[O-])cc2)cc1,111% (inactive)
